Assay outcomes (PubChem)
IEC-6 tox: counter-screen for KLF5 inhibitors: cytotoxicity in IEC-6 cells; IEC-6 cytotoxicity, luminescence viability; inhibition, % at 5 µM; AID 1825; 290,000 compounds, 0.78% hits; in the data active = inhibition above about 22%;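 also: 0% = plate median of test compound wells and 100% = cytotoxic reference compound wells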
BaF3 tox: parental Ba/F3 viability inhibition as JAK2V617F counter-screen; CellTiter-Glo ATP luminescence; inhibition, % at 5.6 µM; 220,000 compounds, 1.1% hits; AID 1486;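 active = inhibition above a per-campaign cutoff, the mean inhibition of all tested compounds plus 3 SD, cut at about 27% in these data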;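 also: 0% = DMSO wells and 100% = JAK Inhibitor I control wells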
Ba/F3 V617F tox: reduce viability of Ba/F3 cells dependent on JAK2V617F; Ba/F3 EpoR-JAK2V617F viability, ATP luminescence; inhibition, % at 5.6 µM; 220,000 compounds, 1.1% hits; AID 1446;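 active = inhibition above the campaign mean plus 3 SD over all tested compounds, cut at about 24% in these data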;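 also: cytokine-independent growth of Ba/F3 cells driven by EpoR plus mutant JAK2; 0% = DMSO-treated cells and 100% = JAK inhibitor I control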
APP transl inh: APP translation inhibition. SH-SY5Y APP 5'UTR-luciferase reporter, luminescence. inhibition, % at 2 µM. 190,000 compounds, 0.82% hits;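 active = inhibition above a set limit, derived from the sample mean plus 3 SD, cut at about 45% in these data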
aSyn 5UTR inh: MLPCN primary screen, SNCA 5' untranslated region | alpha-synuclein 5'UTR reporter, inhibitor activity | inhibition, % (tested at 7.5 µM) | 300,000 compounds, 0.82% hits; in the data active = inhibition above about 60%;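 also: H4 neuroglioblastoma cells stably carrying SNCA 5'UTR luciferase fusion; 0% = DMSO wells and 100% = positive control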
KLF5 inhibitor: kruppel-like factor 5 inhibition; 290,000 compounds, 0.23% hits; AID 1700; inhibition, % at 5 µM; DLD-1 KLF5 promoter-luciferase reporter, luminescence;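 active = inhibition above a per-plate limit of that plate's mean compound inhibition plus 3 SD, cut at about 60% in these data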;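 also: 0% = DMSO wells and 100% = LY294002 at 200 µM; higher means less KLF5 promoter-driven luciferase light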
* = called active by the depositor; / = not tested or not shown. In the library only some 2.1% were active in any assay of this set; here they are far more common.

SMILES	IEC-6 tox	BaF3 tox	Ba/F3 V617F tox	APP transl inh	aSyn 5UTR inh	KLF5 inhibitor
Cn1c(=O)c2c(nc(NCc3cccnc3)n2Cc2ccc(Cl)cc2)n(C)c1=O	22.6*	52.0*	49.7*	-1.1	22.4	2.2
CCC(CC)C1C(C#N)=C(N)Oc2n[nH]c(C)c21 (stereo unspecified)	-1.6	92.2*	-1.5	18.6	12.2	-4.0
Cc1ccc(O)c(C(=O)c2cnc3c(c2)c(C)nn3C)c1	0.1	/	/	/	3.4	-3.9
Cc1ccc2oc(=O)c(/C=C(\O)C(C)(C)C)nc2c1	0.5	2.4	-1.5	-4.4	-48.4	-16.8
CN1CC[C@@]2([C@@]34CCN(C)C3Nc3ccccc34)c3ccccc3NC12 (stereo partly specified)	/	/	/	/	10.6	/
O=C1CCCC/C1=C/Nc1cccc(C(F)(F)F)c1	-2.3	5.3	-1.1	3.6	-31.9	-5.8
CC(=O)Nc1ccc(C#Cc2ccc(NC(C)=O)cc2)cc1	8.0	12.3	6.3	-7.7	73.7*	-27.6
CCCCCCCCCCCCCCCC[N+](C)(C)CC	/	/	/	/	100.9*	/
COC(=O)CCC(=O)c1oc2ccc(OC)cc2c1N	-0.9	2.8	-1.0	64.1*	-62.0	-117.3
Cc1cc(O)ccc1N1C(=O)c2cccc3cc([N+](=O)[O-])cc(c23)C1=O	1.5	6.5	3.1	-6.0	-4.2	-19.8
CCN(CC)S(=O)(=O)c1ccc(N2CCOCC2)c(NC(=O)c2cc(-c3ccccn3)nc3ccccc23)c1	-0.6	9.8	-1.7	39.1	88.4*	9.6
O=C(c1cccc(NS(=O)(=O)c2cccc(C(F)(F)F)c2)c1)N1CCOCC1	2.4	/	/	/	-12.9	4.7
O=C(Nc1cnn(Cc2ccc(F)cc2)c1)c1noc2c1CCCC2	18.9	57.9*	54.8*	-59.2	-104.7	16.2
O=C1c2cc(F)ccc2-n2c1nc1ccccc1c2=O	12.2	/	/	/	65.8*	25.4
COc1ccc(OCc2cccc(C(=O)Nc3cc(C)on3)c2)cc1	-1.5	0.7	0.6	-66.4	66.5*	39.5
COC(=O)Nc1nc2ccc(C(=O)c3cccs3)cc2[nH]1	/	/	/	/	53.5	/
CC(C)C[C@@H](CO)N1CCN(Cc2cccc(C#N)c2)CCC1=O	2.9	/	/	/	-8.2	-0.6
COc1ccc(OC)c(NC(=O)c2nc(-c3ccccc3)oc2C)c1	-2.4	2.5	3.8	-6.6	-14.9	-1.0
COc1cc2c(cc1OC)CN(CC(=O)Nc1ccc(C)c(S(=O)(=O)N3CCOCC3)c1)CC2	-2.3	/	/	/	-6.8	-9.4
NC(=O)c1ccccc1NC(=O)CCc1ccccc1	-3.9	0.3	-5.1	-4.1	-113.0	-63.2
COc1cc(Cl)ccc1S(=O)(=O)n1nc(C)cc1C	1.8	93.2*	-1.6	8.4	28.9	-12.6
COc1ccc(NCc2ccc([N+](=O)[O-])s2)cc1	-7.1	4.5	-2.0	49.0*	-50.1	-29.8
CCc1ccc(-c2cn3nc(C)c(C)nc3n2)cc1	-2.9	8.6	-1.5	-2.0	87.0*	-129.4
CCOC(=O)c1ccc(CC2S/C(=C(\C#N)C(C)=O)NC2=O)cc1 (stereo unspecified)	-3.0	4.5	-1.3	11.8	-8.5	-6.4
CC1CC(C)CN(C(=O)Cn2c(=O)n(CCCC(=O)NCc3ccco3)c(=O)c3sccc32)C1 (stereo unspecified)	2.0	/	/	/	-13.6	-4.5
SMILES	IEC-6 tox	BaF3 tox	Ba/F3 V617F tox	APP transl inh	aSyn 5UTR inh	KLF5 inhibitor
O=C(N/N=C/c1cn(Cc2ccccc2)c2ccccc12)c1cc(O)cc(O)c1	-4.3	/	/	/	62.1*	-18.0
CC1CCN(S(=O)(=O)c2ccc(NC(=O)c3ccncc3)cc2)CC1	3.0	/	/	/	-1.1	-37.4
COc1ccc(C(=O)Nc2cccc(OC)c2)cc1	0.8	1.2	-0.4	-134.4	4.2	-128.2
Cc1ccc(Nc2nnc(SCC(=O)NC(Cc3c[nH]c4ccccc34)C(=O)O)s2)cc1 (stereo unspecified)	0.8	2.2	-0.4	1.6	-17.7	-24.4
COc1ccc(Nc2oc(COc3ccccc3F)nc2C#N)cc1	3.5	3.1	-0.9	-1.2	38.5	-20.4
CCCn1nc(C(=O)OCC(=O)NC(C)c2ccccc2)c2ccccc2c1=O (stereo unspecified)	-1.4	8.1	0.2	7.4	-1.6	-16.2
Cc1cc(N/N=C/c2c(O)ccc3ccccc23)nc(-c2ccccc2O)n1	-4.6	0.2	-1.6	57.9*	72.0*	-4.7
CC1CCc2cccc3c2N1c1cc(C#N)c(C#N)cc1O3 (stereo unspecified)	4.7	2.8	2.3	9.2	71.4*	-33.0
OCC[C@@H]1C[C@H](O)[C@@H](O)[C@]2(OCc3ccccc32)O1	4.6	/	/	/	-7.8	6.6
